{"source": "PubChem BioAssay (NCI)", "note": "Compounds without any hit were thinned out: in the full panel of roughly 83,000, 20% have a hit.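 96-well plates, one dose, 48 hours. Percent growth reported; active if below 10.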 Unmarked numbers belong to inactive results. Active and inactive are the calls of the source.", "data": [{"test_system": "OVCAR-5 ovarian", "assay": "NCI-60 one-dose screen, 48 h (100 = growth as untreated, 0 = no growth, -100 = all killed)", "details": "10 µM unless noted", "values": [{"smiles": "O=C(Nc1ccc(O)cc1)C(Cl)(Cl)Cl", "growth": "102%"}, {"smiles": "CCCOC(=O)N[C@H]1CCc2c(Br)c(OC)c(OC)c(OC)c2-c2ccc(SC)c(=O)cc21", "growth": "36.7%"}, {"smiles": "CCOC(=O)[C@@H](C)C[C@H](Cc1ccccc1)NC(=O)c1csc([C@@H](C[C@H](C(C)C)N(C)C(=O)[C@@H](NC(=O)[C@H]2CCCCN2C)C(C)(C)CC)OC(C)=O)n1", "growth": "28%"}, {"smiles": "CN1CC(CNC(=O)OCc2ccccc2)CC2c3cccc4c3c(cn4C)CC21", "note": "(configuration not stated)", "growth": "64.6%"}, {"smiles": "COc1ccc(NC([Se])=NC23CC4CC(CC(C4)C2)C3)cc1", "growth": "-12.9% (active)"}, {"smiles": "ClCCN(CCCl)c1ccc(/C=N\\N=C\\c2ccc(N(CCCl)CCCl)cc2)cc1", "growth": "107%"}, {"smiles": "C[C@@]12CC=C3c4nc(Nc5cccc(O)c5)sc4CC[C@]3(C)[C@H]1CC[C@]1(C)C(=O)CC[C@@H]21", "growth": "110%"}, {"smiles": "O=[N+]([O-])/C=C\\c1ccc(Cl)c(Cl)c1", "growth": "106%"}, {"smiles": "CC(C)OC(=O)[C@H](C)NP(=O)(Oc1ccccc1)C1CCCN(O)C1=O", "note": "(some centres not stated)", "growth": "91.7%"}, {"smiles": "COC(=O)CCC1=C(C)c2cc3[n-]c(cc4nc(cc5[n-]c(cc1n2)c(CCC(=O)OC)c5C)C=C4C)cc3C.[Cd+2]", "growth": "103%"}, {"smiles": "C=CCn1cc(C=C2C(=O)N(C)C(=O)N(C)C2=O)c2ccccc21", "growth": "14.9%"}, {"smiles": "COC(=O)[C@@H](C)C[C@H](Cc1ccccc1)NC(=O)c1nc([C@@H](C[C@H](C(C)C)N(C)C(=O)[C@@H](NC(=O)[C@H]2C[C@H](O)CCN2C)C(C)C)OC(C)=O)sc1C(C)C", "growth": "33.4%"}, {"smiles": "N#CC1C(C#N)C2CCC1C1C2N1c1ccccc1", "note": "(configuration not stated)", "growth": "92.4%"}, {"smiles": "CC(C)(NC(=O)O[C@@H]1CN2CCC1CC2)c1csc(-c2ccc(F)cc2)n1", "growth": "96.2%"}, {"smiles": "CCC(C)(C)[C@H](NC(=O)[C@H]1CCCCN1C)C(=O)N(C)[C@H](C[C@@H](OC(C)=O)c1nc(C(=O)N[C@@H](Cc2ccccc2)C[C@H](C)C(=O)O)cs1)C(C)C", "growth": "42.5%"}, {"smiles": "C[C@]12CCc3sc(-c4ccccc4O)nc3C1=CC[C@@H]1[C@@H]2CC[C@]2(C)C(=O)CC[C@@H]12", "growth": "104%"}, {"smiles": "CCOC(=O)N1CC1", "growth": "97.1%"}, {"smiles": "N#CC1(C#N)C(c2ccc(N(CCCl)CCCl)cc2)OC23CCCCC2C1(C#N)C(=N)O3", "note": "(configuration not stated)", "growth": "105%"}, {"smiles": "C=CCCCN=C=S", "growth": "86.9%"}, {"smiles": "Cc1cccc(N2CCN(C(C)C#N)CC2)c1", "note": "(configuration not stated)", "growth": "103%"}, {"smiles": "O=C(Nc1ccc([N+](=O)[O-])cc1)C(Cl)(Cl)Cl", "growth": "95.6%"}, {"smiles": "COP(=S)(N1CC1)N1CC1", "growth": "95.9%"}, {"smiles": "O=C(N/N=C\\c1ccc(N(CCCl)CCCl)cc1)c1cccc([N+](=O)[O-])c1", "growth": "109%"}, {"smiles": "CC(=O)OC[C@]1(C)C=C2C(=O)[C@](C)(O)C3(CC3)C(C)=C2[C@H]1O", "growth": "-14.4% (active)"}, {"smiles": "CS(=O)(=O)CCN1CC2CCCC(C2)C1", "growth": "102%"}, {"smiles": "CCOC(=O)[C@@H](C)C[C@H](Cc1ccccc1)NC(=O)c1csc([C@@H](C[C@H](C(C)C)N(C)C(=O)[C@@H](NC(=O)[C@H]2C[C@H](O)CCN2C)C(C)C)OC(C)=O)n1", "growth": "41.8%"}, {"smiles": "CNCc1cccnc1", "growth": "114%"}, {"smiles": "Cn1cc(C=O)c2nccnc21", "growth": "120%"}, {"smiles": "Cc1cc(N(CCCl)CCCl)ccc1C=Nc1ccccc1-c1ccccc1", "growth": "43.1%"}, {"smiles": "CNC(=O)Oc1ccc2c(c1)OCO2", "growth": "106%"}, {"smiles": "COc1ccc(N(CC(=O)NCCC[Te]c2ccccc2)C(=O)CCSC2=C(C)C(=O)c3ccccc3C2=O)cc1", "growth": "-57.4% (active)"}, {"smiles": "Cn1cccc1C1CC(=O)N(CCC[Se]C#N)C1=O", "note": "(configuration not stated)", "growth": "20.4%"}, {"smiles": "CC1(C)[C@H](O)[C@H](F)C[C@@]2(C)Oc3ccc(C(=O)Nc4ccc5c(c4)NC(=O)C54CCN(CCCCC#N)CC4)cc3C[C@H]12", "growth": "62.9%"}, {"smiles": "CCOC(=O)[C@@H](C)C[C@H](Cc1ccccc1)NC(=O)c1nc([C@@H](C[C@H](C(C)C)N(C)C(=O)[C@@H](NC(=O)[C@H]2CCCCN2C)C(C)C)OC(C)=O)sc1CCOCc1ccccc1", "growth": "6.59% (active)"}, {"smiles": "C[C@]12CCc3sc(-c4cccc(F)c4)nc3C1=CC[C@@H]1[C@@H]2CC[C@]2(C)C(=O)CC[C@@H]12", "growth": "87.2%"}, {"smiles": "COC(=O)[C@H](C[C@H](Cc1ccccc1)NC(=O)c1csc([C@@H](C[C@H](C(C)C)N(C)C(=O)[C@@H](NC(=O)[C@H]2CCCCN2C)C(C)C)OC(C)=O)n1)NC(=O)OCc1ccccc1", "growth": "26.1% [8.5 µM]"}, {"smiles": "C[C@]12CC[C@H]3[C@@H](C[C@@H]4SC(Nc5ccccc5)=N[C@@]45CC(O)CC[C@]35C)[C@@H]1CCC2O", "note": "(some centres not stated)", "growth": "92.2%"}]}]}
